Measurements: PubChem BioAssay (NCI)
This is part of a sample that, as a whole, favours compounds with a hit. Of some 83,000 tested, about 20% had one in any assay.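 Values shown are percent growth following 48 h exposure of cells in 96-well plates to a single concentration of compound; below 10 was considered active.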 Unmarked numbers belong to inactive results. Calls of active or inactive are those of the source.

These compounds were tested on IGROV1 ovarian (assay: NCI-60 one-dose screen, 48 h (100 = growth as untreated, 0 = no growth, -100 = all killed)). Details: 10 µM unless noted.
Protocol: Growth inhibition of the IGROV1 human tumor cell line is measured as a screen for anti-cancer activity. Cells are grown in 96 well plates and exposed to the test compound for 48 hours. Compounds are tested at a single concentration, which is 10^-5 M for most compounds. The reported endpoint is percent growth (GI% or GIPRCNT), where numbers from 0 - 100% represent growth inhibition, and numbers from -100% - 0 represent cell death. For example, a value of 40 represents 60% growth inhibition. A value of 0 means no net growth occurred over the course of the experiment. A value of -40 indicates 40% of cells at the beginning of the experiment died by the end of the experiment. A value of -100 means all cells are dead at the end of the experiment.
NCI-60 Human Tumor Cell Lines Screen was performed using the standard one-dose NCI protocol, which is described in more detail at https://dtp.cancer.gov/discovery_development/nci-60/default.htm.
Compounds with GIPRCNT values below 10 were considered active. Activity score was based on GIPRCNT using the following formula: […]
Score is 0 for GIPRCNT values of 100 or above, 50 for GIPRCNT values of 0, and 100 for GIPRCNT values of -100.

| Compound | growth |
| --- | --- |
| COc1cc2nc(N3CCCC3)nc(NCC3CCCCC3)c2cc1OC | 72.3% |
| O=C(CN(C(=O)Cn1c(=O)n2nnnc2c2ccccc21)c1ccccc1C(F)(F)F)Nc1ccc(C(F)(F)F)cc1 | 88.1% |
| CC(C)C1=C[C@@]23CC[C@@H]4[C@](C)(CCC[C@@]4(C)C(=O)N4CCCNCC4)[C@H]2C[C@@H]1[C@H]1C(=O)CCC(=O)[C@H]13 | 99.2% |
| Cc1nn(-c2ccc(F)cc2)c2ncnc(Oc3ccc(NC(=O)Nc4ccc(Cl)c(C(F)(F)F)c4)cc3)c12 | 102% |
| O=C1c2ccccc2C(=O)c2c(N=Nc3[nH]c(=S)[nH]c3O)cccc21 | 27% |
| O=C1Nc2ccc(Br)cc2C12Oc1ccccc1C1CC(c3ccc(F)cc3)=NN12 (stereo not given) | 72.8% |
| O=C(Cn1cccc(Nc2ccccc2)c1=O)Nc1ccccc1 | 119% |
| O=C1Nc2c(ccc(Cl)c2Cl)/C1=C\c1ccc(C(F)(F)F)cc1 | 54.1% |
| CS(=O)(=O)c1ccc(-n2nc(-c3ccc(Br)cc3)c3ccccc3c2=O)cc1 | 109% |
| COc1ccc(/C=C/C(=O)c2cc(O)ccc2O)cc1 | 83.4% |
| OCC(O)c1nc2ccc3[nH]ncc3c2c2c1CCCC2 (stereo not given) | 10.4% |
| CC(=O)Oc1ccc(Cl)cc1CN(C(C)=O)C1CCCCC1 | 98.2% |
| CCCCn1c(-c2ccc(C(=O)O/N=C(\N)c3ccc4c(c3)OCO4)cc2)nc(-c2ccccc2)c1-c1ccccc1 | -68.5% (active) |
| O=C1/C(=C/c2ccccc2)SC(=S)N1CCc1ccc(O)cc1 | 82.3% |
| COc1ccc(NC2=C(Sc3nc(C)cc(C)n3)C(=O)N(Cc3ccccc3)C2=O)cc1Cl | 113% [30 µM] |
| Cn1cc(-c2nonc2-c2cn(C)c3ccc(F)cc23)c2ccccc21 | 24.6% |
| Cn1c(=O)c2c(nc3n(-c4ccc(Cl)cc4Cl)c(Sc4nc(-c5ccccc5)c(C#N)c(=O)[nH]4)cn23)n(C)c1=O | 55.6% |
| O=C(COc1ccc(/C=C2\CSc3ccccc3C2=O)cc1)Nc1nccs1 | -51.8% (active) |
| O=C1c2cc3c(cc2-c2c1c1ccc(F)cc1c(=O)n2CCCNCCO)OCO3 | -5.09% (active) |
| COc1ccccc1Nc1nc(-c2cc3cccc(C(F)(F)F)c3oc2=O)cs1 | 22.9% |

| Compound | growth |
| --- | --- |
| CC(C)(O)c1cn(CCCCN2C(=O)C(=O)c3ccccc32)nn1 | 102% |
| CCOc1cc2ncc(C#N)c(Nc3ccc(F)c(Cl)c3)c2cc1NC(=O)CC1CCSS1 (stereo not given) | -45.9% (active) |
| COc1ccc(/C=C/c2nc3ccccc3nc2/C=C/c2ccc(OC)cc2)cc1 | 110% |
| CCOc1ccc(-n2nc(C(=O)Nc3ccccc3)nc2-c2cc(OC)c(OC)c(OC)c2)cc1 | 55.1% |
| CCc1nc(N)nc(N)c1C#CC(C)c1ccc(-c2ccncc2)cc1Cl (stereo not given) | 18.2% |
| COc1ccc(-c2cc(NC(=O)Nc3ccc4ncsc4c3)no2)cc1 | 107% |
| COc1ccc2[nH]cc(-c3noc(C(=O)c4cn(C)c5ccc(F)cc45)n3)c2c1 | 60.1% |
| O=C(/C=C/c1ccccc1)c1ccc(O)c(CN2CCN(c3cc4c(cc3F)c(=O)c(C(=O)O)cn4C3CC3)CC2)c1 | 28.7% |
| COc1ccc(-n2nc(C)c3c(Nc4ccc(NC(=O)Nc5ccc(Cl)c(C(F)(F)F)c5)cc4)ncnc32)cc1 | 18.6% |
| COc1cc2c(cc1O)CC[C@@H]1[C@@H]2CC[C@]2(C)[C@@H](NCCN(C)C)CC[C@@H]12 | -74.8% (active) |
| C=C(C)[C@@H]1CC[C@]2(C(=O)OC)CC[C@]3(C)[C@H](CC[C@@H]4[C@@]5(C)C/C(=C/c6cccc(I)c6)C(=O)C(C)(C)[C@@H]5CC[C@]43C)[C@@H]12 | 103% |
| Cc1cc(N2CCCCC2)nc(NC2CCCC(Nc3ccnc4cc(Cl)ccc34)C2)n1 (stereo not given) | -33% (active) |
| CC[C@H]1OC(=O)[C@H](C)[C@@H](O[C@H]2C[C@@](C)(OC)[C@@H](O)[C@H](C)O2)[C@H](C)[C@@H](O[C@@H]2O[C@H](C)C[C@H](N(C)C)[C@H]2O)[C@](C)(O)C[C@H](C)CN(C)[C@H](C)[C@@H](O)[C@]1(C)O | 98.3% |
| CCCSc1ccc2nc(NC(=O)OC)[nH]c2c1 | 45.3% |
| C#Cc1cccc(NC(=O)c2ccccc2NC(=O)C=C)c1 | 101% [8.25 µM] |
| CNC(=O)c1cc(Oc2ccc(NC(=O)Nc3ccc(Cl)c(SC)c3)c(F)c2)ccn1 | 56.4% |
| Oc1cccc2ccc(N/N=C/c3cc(CN4CCOCC4)c(O)c4ncccc34)nc12 | 18.7% |
| Cc1nn(-c2cc(=O)[nH]c3ccc(Cl)cc23)c(N)c1C#N | 73.1% |
| COc1cccc(-c2nc(SCC(=O)Nc3ccc(C(=O)/C=C/c4ccc(OC)c(OC)c4)cc3)[nH]c(=O)c2C#N)c1 | 103% |
| Cc1ccc(NC(=O)/C=C/c2ccccc2)c(C(N)=O)c1 | 91.4% |
